Records with an inconclusive call do not appear. Active and inactive are the calls of the source. Unless noted, calls come from the whole dose curve.
Tests used:
[1] = qHTS assay to identify small molecule agonists of the vitamin D receptor (VDR) signaling pathway - cell viability counter screen (AID 743224; active = well fitted curve in the direction sought with a large enough effect in the repeat runs; an effect the other way counts as inactive or inconclusive; note: series mostly up to about 63 µM; nearly all actives have a fitted effect of over 50% in size)
Outline: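 Cells: VDR-bla, 2,000/well, settled 4 h. Treatment: compounds in DMSO, 16 h, 37C/5% CO2. Readout: CellTiter-Glo luminescence after 30 min RT.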

[2] = qHTS assay to identify small molecule antagonists of the vitamin D receptor (VDR) signaling pathway - cell viability counter screen (AID 743225; active = well fitted curve in the direction sought with a large enough effect in the repeat runs; an effect the other way counts as inactive or inconclusive; note: nearly all actives have a fitted effect of over 50% in size)
Outline: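 Cytotoxicity counter screen read by CellTiter-Glo luminescence (30 min, room temperature) in the same wells as the VDR-bla antagonist readout. HEK 293T VDR-UAS-bla cells had 16 h at 37C with compound and 3 nM (final) 1-alpha,25-dihydroxyvitamin D3, then 2 h with FRET substrate.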

[3] = qHTS assay to identify small molecule agonists of the NFkB signaling pathway (AID 1159509; active = well fitted curve in the direction sought with a large enough effect in the signal ratio in the repeat runs, not every such curve was filed as active; the % refers to the signal ratio; note: series mostly up to about 61 µM)
Outline: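 Agonist activity was read as beta-lactamase-driven FRET change (460 and 530 nm emission, 405 nm excitation) following 1.5 hr substrate loading at room temperature. Beforehand, ME-180 NFkB-bla reporter cells were treated with compounds for 5 hr at 37 C.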

[4] = qHTS assay to identify small molecule agonists of the NFkB signaling pathway - cell viability counter screen (AID 1159515); note: series mostly up to about 61 µM; nearly all actives have a fitted effect of over 55% in size
Outline: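 Cells are seeded (2,000 NFkB-bla ME-180 per well), rested overnight, and dosed with DMSO-dissolved compounds for 5 hr at 37 C. Viability is then read by CellTiter-Glo luminescence after 30 min at room temperature.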

[5] = qHTS assay to identify small molecule agonists of the endoplasmic reticulum stress response signaling pathway (AID 1159516; active = well fitted activation curve with a large enough effect in the signal ratio in the repeat runs, not every such curve was filed as active; the % refers to the signal ratio)
Outline: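 Cells are seeded at 1,500 per well and incubated overnight. Compounds in DMSO are added for 5 hr at 37 C, then beta-lactamase FRET substrate for 2 hr at room temperature, and fluorescence at 460 and 530 nm is measured.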

[6] = qHTS assay to identify small molecule agonists of the endoplasmic reticulum stress response signaling pathway - cell viability counter screen (AID 1159517);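 note: HeLa cells carrying an ER stress response element beta-lactamase reporter; series mostly up to about 61 µM; nearly all actives have a fitted effect of over 50% in size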
Outline: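 In parallel with the ESRE reporter read, cytotoxicity was scored by CellTiter-Glo luminescence (30 min, room temperature) on HeLa ESRE-bla cells dosed for 5 hr.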

[7] = qHTS assay to identify small molecule antagonists of the retinoid-related orphan receptor gamma (ROR-gamma) signaling pathway - cell viability counter screen (AID 1159520; active = well fitted curve in the direction sought with a large enough effect in the repeat runs; an effect the other way counts as inactive or inconclusive; note: nearly all actives have a fitted effect of over 50% in size)
Outline: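 Tet-on ROR gamma CHO cells were given compounds for 2 hr, then doxycycline hyclate at 1 uM final, and incubated 16 hr at 37 C. Viability was measured as ATP content by CellTiter-Glo luminescence.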

[8] = qHTS assay to identify small molecule agonists of the AP-1 signaling pathway - cell viability counter screen (AID 1159525); note: nearly all actives have a fitted effect of over 55% in size
Outline: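 Same-well cytotoxicity counter screen of the Tox21 10K library in ME-180 cells. The readout is ATP-dependent luminescence after 5 h compound treatment. Data are normalised to DMSO and tetra n-octyl ammonium bromide controls.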

[9] = qHTS assay to identify small molecule agonists of the AP-1 signaling pathway (AID 1159526)
[10] = target: Nuclear receptor ROR-gamma (Homo sapiens) (UniProt P51449); assay: qHTS assay to identify small molecule antagonists of the retinoid-related orphan receptor gamma (ROR-gamma) signaling pathway (AID 1159521; active = well fitted curve in the direction sought with a large enough effect in the repeat runs; an effect the other way counts as inactive or inconclusive)
Outline: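 Antagonist read-out: drop in luminescence (ONE-Glo) from an RORE-LUC reporter in CHO cells with doxycycline-inducible ROR-gamma; 2 hr compound pretreatment, 1 uM doxycycline, 16 hr incubation at 37 C.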

Measured: Potency

CCCCN
inactive: [1] | [2] | [3] | [4] | [5] | [6] | [7] | [8] | [9]

CC(CN)CC(C)(C)CCN (stereo not drawn)
inactive: [2] | [3] | [4] | [5] | [6] | [7] | [8] | [9]

O=C1c2ccccc2C(=O)C1c1ccccc1
inactive: [1] | [2] | [3] | [4] | [5] | [6] | [7] | [8] | [9]

Nc1ncnc(Nc2ccccc2)n1
inactive: [1] | [2] | [3] | [4] | [5] | [6] | [7] | [8] | [9]

CCN(C)C(=O)Oc1cccc([C@H](C)N(C)C)c1
inactive: [1] | [3] | [4] | [5] | [7] | [8] | [9]

CC(C)CC(=O)O
inactive: [2] | [3] | [4] | [5] | [10] | [8] | [9]

CCCC/C=C\CCCCCCCCCC=O
inactive: [1] | [2] | [3] | [4] | [5] | [7] | [10] | [8] | [9]

CCOc1cc([N+](=O)[O-])c(OCC)cc1N1CCOCC1
inactive: [1] | [2] | [3] | [4] | [5] | [7] | [10] | [8] | [9]

CCCCCCCCSCC
inactive: [1] | [3] | [4] | [5] | [7] | [10] | [8] | [9]

CCCCCCCCCCCCCC
inactive: [1] | [2] | [3] | [4] | [5] | [7] | [10] | [8] | [9]

COC(=O)c1ccccc1C(=O)c1ccc(OCCN2CCCCC2)cc1
inactive: [1] | [2] | [3] | [4] | [5] | [7] | [10] | [8] | [9]

CCOC(=O)c1ccc(OC(=O)CCCCCN=C(N)N)cc1
inactive: [1] | [2] | [3] | [4] | [5] | [7] | [10] | [8] | [9]

Cc1ccccc1C(=O)Nc1ccc(C(=O)N2CCCC(N(C)C)c3ccccc32)cc1 (stereo not drawn)
inactive: [1] | [2] | [3] | [4] | [5] | [10] | [8] | [9]

C=C(C)C1CCC(C)(O)CC1 (stereo not drawn)
inactive: [1] | [2] | [3] | [4] | [5] | [8] | [9]

CC(C)C[C@H](NC(=O)CNC(=O)[C@H](Cc1ccc(O)cc1)NC(=O)[C@H](CO)NC(=O)[C@H](Cc1c[nH]c2ccccc12)NC(=O)[C@H](Cc1cnc[nH]1)NC(=O)[C@@H]1CCC(=O)N1)C(=O)N[C@@H](CCCN=C(N)N)C(=O)N1CCC[C@H]1C(=O)NCC(N)=O (stereo in doubt)
inactive: [1] | [3] | [4] | [5] | [7] | [10] | [8] | [9]

CC1(CO)CN(c2ccccc2)NC1=O (stereo not drawn)
inactive: [3] | [4] | [5] | [7] | [10] | [8] | [9]

CO[C@@H]1[C@@H](OC(N)=O)[C@@H](O)[C@H](Oc2ccc3c(O)c(NC(=O)c4ccc(O)c(CC=C(C)C)c4)c(=O)oc3c2C)OC1(C)C
inactive: [1] | [2] | [3] | [4] | [5] | [7] | [10] | [8] | [9]

COc1ccc2nc(SCc3ncc(C)c(OC)c3C)[nH]c2c1
inactive: [2] | [3] | [4] | [5] | [7] | [10] | [8] | [9]

c1ccc2nccnc2c1
inactive: [2] | [3] | [4] | [5] | [7] | [10] | [8] | [9]

C=CCCCCCCCCCCCC
inactive: [1] | [2] | [3] | [4] | [5] | [7] | [10] | [8] | [9]

CC(C)(C)OC(=O)c1ccc(O)cc1
inactive: [1] | [3] | [4] | [5] | [7] | [10] | [8] | [9]

CN(C)CCOCCO
inactive: [1] | [3] | [4] | [5] | [7] | [10] | [8] | [9]

O=C(O)c1ccc(Cl)cc1Cl
inactive: [1] | [2] | [3] | [4] | [5] | [10] | [8] | [9]

CCCCOCCOC(=O)COc1nc(Cl)c(Cl)cc1Cl
inactive: [1] | [2] | [3] | [4] | [5] | [10] | [8] | [9]

COc1ccc(C2CNC(=O)C2)cc1OC1CCCC1 (stereo not drawn)
inactive: [1] | [3] | [4] | [5] | [7] | [10] | [8] | [9]

CCCCCCCCC(=O)Cl
inactive: [1] | [3] | [4] | [5] | [7] | [8] | [9]

— PubChem BioAssay (Tox21)
